BoNT F protease = inhibitors of Botulinum neurotoxin F light chain protease; Multiplex microsphere protease cleavage assay, flow cytometry; inhibition, % at 10 µM; actives 0.22% (n = 360,000); in the data active = inhibition above about 35%, passing the limit was not always enough; inconclusive = no clear call, values can overlap the other calls; note: plate controls were buffer without enzyme for full effect and enzyme alone for no effect
BoNT A protease = inhibitors of Botulinum neurotoxin A light chain protease; multiplex microsphere protease substrate cleavage, flow cytometry; inhibition, % at 10 µM; actives 0.17% (n = 360,000); AID 588499; note: plate controls were buffer without enzyme for full effect and enzyme alone for no effect
Anthrax LF inh2 = inhibitors of Bacillus anthracis lethal factor protease. multiplex microsphere protease cleavage assay, LF. actives 0.12% (n = 360,000). inhibition, % at 10 µM; note: plate controls were buffer without enzyme for full effect and enzyme alone for no effect
Bead autofluor = flagged as autofluorescent in microsphere protease counterscreen; compound autofluorescence counterscreen, microsphere flow cytometry; active compounds read high; fluorescence intensity (concentration not given with the values); actives 3.1% (n = 360,000); in the data active = fluorescence intensity above about 16000; inconclusive = no clear call, values can overlap the other calls
SARS 3CLpro inh = SARS-CoV 3CLpro protease inhibition; P0C6X7; recombinant SARS-CoV 3CLpro, quenched FRET peptide cleavage; inhibition, % at 6 µM; actives 0.14% (n = 290,000); in the data active = inhibition above about 12%
Numbers without * were called inactive; u = inconclusive; x = not tested or not shown. Sampled rows, rich in hits. Any-hit rate of the full collection: about 3.5%. Cut-off read from the data, not from the text of the source, unless noted: active = inhibition above about 30%; inconclusive = no clear call, values can overlap the other calls; inactive = below that.

SMILES | BoNT F protease | BoNT A protease | Anthrax LF inh2 | Bead autofluor | SARS 3CLpro inh
Cc1ccsc1C(=O)Nc1ccccc1N1CCOCC1 | 4 | 4 | -5 | 18871* | -4
CCC12CC3CC(C1)CC(C(=O)Nc1nn[nH]n1)(C3)C2 | 2 | u | -7 | 23265* | -1
Cc1cc(C)nc(N2CCCC(C(=O)Nc3ccc4c(c3)OCO4)C2)n1 (configuration not stated) | -3 | -2 | -1 | 20510* | -2
Oc1nc(Nc2ccccc2)sc1/C=C1\C=Nc2ccccc21 | -6 | -1 | 4 | 4606 | 2
Cc1ccc(C)c(N2CCN(C(=O)c3cc4ccccc4oc3=O)CC2)c1 | 2 | -1 | 0 | 5804 | 5
COC(=O)c1ccccc1OCC(=O)NC1CCCCC1 | -2 | 2 | -1 | 21631* | 6
COC(=O)C12CCC(C)(c3nc4ccccc4nc31)C2(C)C (configuration not stated) | 10 | 0 | -9 | 3265 | 6
Nc1ccc(C(=O)Nc2nc3ccccc3s2)cc1 | -8 | 0 | 3 | 5494 | 3
CC(=O)Nc1nnc(/C=C/c2cccc([N+](=O)[O-])c2)s1 | 63* | 0 | -2 | 4252 | -2
O=C(NCc1ccccn1)c1n[nH]c(=O)c2ccccc12 | -1 | 0 | 8 | 4435 | -4
Cc1nnc(SCCC(=O)Nc2nc(-c3ccccc3)ns2)s1 | -6 | -2 | -4 | 16875* | -1
Cc1sc(NC(=O)c2ccco2)c(C(c2ccncc2)N2CCOCC2)c1C (configuration not stated) | 2 | 3 | -2 | 18732* | -3
Cc1nc(NCc2ccco2)[nH]c(=O)c1CCC(C)C | 5 | 3 | 1 | 21901* | 3
Cc1ccc(OCC(=O)NN=C2c3ccccc3-c3ccccc32)cc1 | 0 | -1 | 1 | 23454* | -4
O=C1c2cnc3nc(SCc4ccccc4)nn3c2CC2c3ccccc3CCN12 (configuration not stated) | 9 | 3 | 2 | 22144* | 1
CCn1c(CCc2ccccc2)nnc1SCC(N)=O | 37* | 4 | 28 | 3042 | -6
COc1ccc(CNC(=O)CN(C)S(=O)(=O)c2ccccc2)cc1 | -1 | 0 | -6 | 4634 | -1
CC1Oc2ccccc2N(CC(=O)NC2CC2)C1=O (configuration not stated) | -2 | 1 | -4 | 3023 | -3
COc1ccc(Nc2nc(N3CCCC3)c3ccccc3n2)cc1 | -1 | 1 | -1 | 2604 | -4
COc1ccc(-c2nc(CS(=O)CC(=O)NC3CCCCC3C)c(C)o2)cc1OC (configuration not stated) | -2 | 1 | -4 | 5377 | -6
CCc1c(C(=O)Nc2ccc(OC)c(Cl)c2)[nH]c(C)c1C(C)=O | -7 | -1 | -9 | 9553 | -2
C/C(CC(=O)Nc1ccc2c(c1)OCO2)=N\NC(=O)OC(C)(C)C | 42* | 5 | 0 | 4752 | 3
COc1ccc(OC)c(N=c2oc3c(OC)cccc3cc2C(=O)NCc2ccco2)c1 | -6 | 0 | -4 | 16799* | x
NC(=O)NC(=O)C[n+]1cccc(/C=N/O)c1 | -4 | 0 | -1 | 2641 | 1
COc1ccc(CC(=O)NNC(=O)c2ccc(SCc3cc(F)ccc3F)c([N+](=O)[O-])c2)cc1 | 1 | 0 | -1 | 22474* | 3
SMILES | BoNT F protease | BoNT A protease | Anthrax LF inh2 | Bead autofluor | SARS 3CLpro inh
Cn1c(=O)c2c(nc(NCCCN3CCOCC3)n2Cc2cccc(Cl)c2)n(C)c1=O | 6 | 2 | -1 | 22276* | -4
COc1cccc(NC(=O)NCc2ccccc2F)c1 | 0 | 0 | 0 | 2490 | 2
COCCCNC(=O)CCCn1c(=O)[nH]c2ccccc2c1=O | -13 | -1 | -2 | 4262 | 3
CC(C)NC(=O)NC(=O)COC(=O)Cc1ccsc1 | -5 | -1 | -2 | 3194 | -3
COc1ccc(CCNC(=O)C2CCN(Cc3nc(-c4cccc(Cl)c4)oc3C)CC2)cc1OC | -4 | -1 | -3 | 6376 | 0
Cn1c(=O)n(Cc2ccccc2)c(=O)c2c1nc1n2CCCN1Cc1ccccc1 | -29 | -1 | -2 | 4922 | -3
CCc1nnc(NC(=O)Cc2c[nH]c3ccccc23)s1 | -7 | 0 | -6 | 4660 | 1
CCN(CC)S(=O)(=O)c1ccc(C)c(NC(=O)COC(=O)C=C(C)C)c1 | 3 | 0 | 2 | 4486 | 0
CCC(C)NC(=O)C1CC(c2ccc(OC)cc2)=NO1 (configuration not stated) | 7 | 6 | -8 | 20670* | -2
COc1ccc(-c2nnc(-c3cccnc3)o2)cc1OC | -9 | -7 | -2 | 24717* | -2
CC(C)n1c(=O)c2ccccc2n1Cc1cn(-c2ccc(Cl)cc2)nn1 | -6 | -1 | -4 | 5709 | x
CCn1c(SCc2nc3ccccc3c(=O)[nH]2)nnc1-c1ccncc1 | -5 | 0 | 3 | 10286 | 6
COc1ccc(-n2cnc(=S)[nH]c2=S)cc1 | -2 | 0 | -4 | 3388 | x
Cc1cccc(CSCCNC(=O)CSCc2ccc([N+](=O)[O-])cc2)c1 | x | x | x | x | 5
Cc1cc(N2CCCC2)ccc1/C=C1\NC(=S)N(C)C1=O | -7 | 8 | 5 | 5687 | -4
CC(=O)Nc1ccc2nc(-c3ccccc3)cn2c1 | -9 | -2 | 0 | 2500 | -1
COc1ccc(C(=O)Nc2ccc(S(=O)(=O)Nc3onc(C)c3C)cc2)c(OC)c1 | 16 | 4 | 10 | 2111 | 3
N/C(=N\OC(=O)c1ccccc1Cl)c1ccccc1 | 0 | u | -2 | 22870* | 0
CCCNc1nc2c(c(=O)n(C)c(=O)n2C)n1CCc1ccccc1 | 2 | 0 | -2 | 7723 | 4
Cc1ccc2nc(CSc3nnc(-c4ccco4)n3-c3ccccc3)cc(=O)n2c1 | 1 | 0 | -1 | 22931* | 0
CC(=NCCO)c1c(O)n(C2CCCCC2)c(=O)[nH]c1=O | -2 | 1 | 4 | 3166 | 2
C(=N\N1CCOCC1)/c1nc(-c2ccccc2)n2ccccc12 | 4 | -1 | -3 | 4879 | -1
O=[N+]([O-])c1ccc(C(=Nc2cccc3ccccc23)N2CCOCC2)cc1 | -4 | -2 | -4 | 17545* | -3
CC(C)(C)NC(=O)c1ccc2c(c1)C(=O)N(C1CCCCC1)C2=O | -3 | -2 | -6 | 16466* | 3
COc1cccc(OCc2nnc(SCC(=O)NCc3ccco3)n2CCc2ccccc2)c1 | 2 | 1 | -3 | 20143* | -2
CCC(C)(C)NC(=O)CN(C(=O)CCC(=O)Nc1nccs1)c1cccc(C)c1 | -1 | -1 | 1 | 3757 | -2
FC(F)(F)c1nc(N2CCCC2)ncc1-c1nnnn1-c1ccc(Cl)cc1 | 17 | 2 | 1 | 4197 | -1

Bioassay records as filed in PubChem BioAssay.
